Results reported in PubChem BioAssay (NCI).
About 83,000 compounds went through this panel and 20% of them were active in at least one assay; those are over-represented in the sample as a whole.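 Method: cells in 96-well plates; compound added at one concentration; 48 h incubation; percent growth measured; values under 10 scored active.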 Activity calls are given as the source filed them.

Assays:
Experiment in all cases: NCI-60 one-dose screen, 48 h (100 = growth as untreated, 0 = no growth, -100 = all killed)
Conditions in all cases: 10 µM unless noted
HCT-15 colon = tested on: HCT-15 colon
HT29 colon = tested on: HT29 colon
SNB-75 CNS = tested on: SNB-75 CNS
SNB-19 CNS = tested on: SNB-19 CNS
U251 CNS = tested on: U251 CNS
PC-3 prostate = tested on: PC-3 prostate
SK-MEL-5 melanoma = tested on: SK-MEL-5 melanoma
UACC-62 melanoma = tested on: UACC-62 melanoma
SK-MEL-28 melanoma = tested on: SK-MEL-28 melanoma
LOX IMVI melanoma = tested on: LOX IMVI melanoma

Measured: growth

Cn1cc(-c2nc(-c3c[nH]c4c(Cl)nccc34)cs2)c2cc(F)ccc21
inactive: HCT-15 colon 99.2% | HT29 colon 87.8% | SNB-75 CNS 107% | SNB-19 CNS 98% | U251 CNS 85.8% | PC-3 prostate 92.9% | SK-MEL-5 melanoma 94.5% | UACC-62 melanoma 97.5% | SK-MEL-28 melanoma 112%

C/C(=N\NC(=O)CSc1nc2ccccc2c(=O)n1CCc1ccc(S(N)(=O)=O)cc1)c1ccccn1
inactive: HCT-15 colon 26.8% | HT29 colon 31.5% | SNB-75 CNS 74.5% | SNB-19 CNS 46.6% | U251 CNS 31.8% | PC-3 prostate 50.7% | SK-MEL-5 melanoma 24.9% | LOX IMVI melanoma 13.8% | SK-MEL-28 melanoma 37.6%

COc1cc2nc(-c3ccc(Cl)cc3)cc(OCCCN3CCCCC3)c2cc1OC
active: SK-MEL-5 melanoma -18.5% | UACC-62 melanoma -32.6%
inactive: HCT-15 colon 17.4% | HT29 colon 18.1% | SNB-75 CNS 18.2% | SNB-19 CNS 70.5% | U251 CNS 48.7% | PC-3 prostate 42.9% | SK-MEL-28 melanoma 60%

CCOC(=O)c1cc(C(=O)c2ccc(Br)cc2)n2ccc(/C=C/c3cc[n+](CC(=O)c4ccc(OC)cc4)cc3)cc12
inactive: HCT-15 colon 70.7% | HT29 colon 34.3% | SNB-75 CNS 93.7% | SNB-19 CNS 89.1% | U251 CNS 101% | PC-3 prostate 83.8% | SK-MEL-5 melanoma 95.3% | LOX IMVI melanoma 81% | SK-MEL-28 melanoma 106%

Cn1ccnc1C(=O)/C=C/c1ccc(CC(=O)Nc2ccc(Cl)cc2)cc1
inactive: SNB-75 CNS 11.8% | PC-3 prostate 32.7% | SK-MEL-5 melanoma 33.3% | LOX IMVI melanoma 13.1%
active: HCT-15 colon 5.48% | HT29 colon 3.03% | SNB-19 CNS 6.66% | U251 CNS 6.28%

COc1ccccc1/C(C)=N/NC(=O)CSc1nc2ccccc2c(=O)n1Cc1ccc(S(N)(=O)=O)cc1
inactive: HCT-15 colon 97.6% | HT29 colon 114% | SNB-75 CNS 89.7% | SNB-19 CNS 93.3% | U251 CNS 103% | PC-3 prostate 111% | SK-MEL-5 melanoma 97.5% | UACC-62 melanoma 97.4% | SK-MEL-28 melanoma 114%

COC(=O)C1=C(C(=O)ON)[C@@H]2C=C[C@@]1([C@@H](Cc1ccccc1)Nc1ccccc1)O2
inactive: HT29 colon 57.7% | SNB-75 CNS 108% | SNB-19 CNS 104% | U251 CNS 92.2% | PC-3 prostate 101% | SK-MEL-5 melanoma 101% | LOX IMVI melanoma 77.7% | SK-MEL-28 melanoma 73.3%
active: HCT-15 colon -47.6%

N#CC1=C(N)Oc2c(ccc3ccccc23)C1c1ccccc1Cl (stereo not given)
inactive: HCT-15 colon 10.7% | HT29 colon 70% | SNB-75 CNS 13.3% | SNB-19 CNS 32.9% | U251 CNS 12.4% | PC-3 prostate 20% | LOX IMVI melanoma 27.3% | SK-MEL-28 melanoma 50.5%
active: SK-MEL-5 melanoma 9.89%

Cc1ccc(-n2cc(-c3ccccc3)c3c2N=NN2CCN=C32)cc1
inactive: HCT-15 colon 101% | HT29 colon 110% | SNB-75 CNS 72.1% | SNB-19 CNS 92.2% | U251 CNS 99.1% | PC-3 prostate 86.4% | SK-MEL-5 melanoma 99.1% | UACC-62 melanoma 82.3% | SK-MEL-28 melanoma 109%

COc1ccc(C/C(C)=C(/c2ccc(OCCCN(C)C)cc2)c2ccc(OC(C)=O)cc2)cc1
active: HT29 colon 4.9% | SK-MEL-28 melanoma 2.23%
inactive: HCT-15 colon 19.3% | SNB-75 CNS 74.1% | SNB-19 CNS 82.3% | U251 CNS 61.7% | PC-3 prostate 79.3% | SK-MEL-5 melanoma 69.6% | UACC-62 melanoma 51.3%

N#Cc1c(-c2ccccc2)nc2c(c(-c3ccccc3)nn2-c2ccccc2)c1-c1ccc(O)cc1
active: PC-3 prostate 4.85%
inactive: HCT-15 colon 34.8% | HT29 colon 84.7% | SNB-75 CNS 33.2% | SNB-19 CNS 39.3% | U251 CNS 24.3% | SK-MEL-5 melanoma 59% | UACC-62 melanoma 61.5% | SK-MEL-28 melanoma 49.1%

N#Cc1c(NCc2ccccc2I)sc2c1CCCCC2
inactive: HCT-15 colon 94.8% | HT29 colon 99.8% | SNB-75 CNS 84.8% | SNB-19 CNS 97.7% | U251 CNS 90% | PC-3 prostate 98.8% | SK-MEL-5 melanoma 98.2% | LOX IMVI melanoma 91.1% | SK-MEL-28 melanoma 110%

NNC(=O)c1ccc(-n2nc(-c3ccccc3)c3ccccc32)cc1
inactive: HCT-15 colon 57.6% | HT29 colon 103% | SNB-75 CNS 53.6% | SNB-19 CNS 66.1% | U251 CNS 22.6% | PC-3 prostate 69.4% | SK-MEL-5 melanoma 84.5% | LOX IMVI melanoma 68.2% | SK-MEL-28 melanoma 83.9%

COC(=O)C(OC(C)=O)C(OC(C)=O)c1ccc(OC)c(OC)c1 (stereo not given)
inactive: HCT-15 colon 97.8% | HT29 colon 97.2% | SNB-75 CNS 96.4% | SNB-19 CNS 103% | U251 CNS 97.5% | PC-3 prostate 81.5% | SK-MEL-5 melanoma 97.7% | UACC-62 melanoma 100% | SK-MEL-28 melanoma 102%
